Data from PubChem BioAssay (Tox21).
Records with an inconclusive call do not appear. Where a call stands in place of a potency, no number is given. Active and inactive are the calls of the source. Calls follow the shape of the full dose curve.

system: estrogen-related receptor alpha (ERRalpha) with PGC-1alpha coactivator, human; assay: qHTS assay to identify small molecule antagonists of the estrogen related receptor signaling pathway with the pleiotropic PPARgamma coactivator (PGC) (AID 1224821); details: ERR/PGC reporter cell line, luciferase, antagonist mode; series mostly up to 46.1 µM; also: nearly all actives have a fitted effect of over 50% in size
From the text: National Center for Advancing Translational Sciences [NCATS]
NIH Chemical Genomics Center [NCGC]
U.S. Environmental Protection Agency [EPA]
National Institutes of Environmental Health Sciences [NIEHS]
National Toxicology Program [NTP]
U.S. Food and Drug Administration [FDA]
Estrogen related receptors (ERRs), the first orphan nuclear receptors discovered, play an important role in the control of cellular energy metabolism. ERRs are required for high-energy production in response to the environmental challenges. The pleiotropic PPARgamma coactivator (PGC) is a major partner of ERR and a key regulator in energy homeostasis. Together they have been implicated in the etiology of metabolic disorders such as Type 2 diabetes and metabolic syndrome. ERR-alpha was also identified as an adverse marker for breast cancer progression; ERR-alpha-positive tumors have a poor prognosis. To screen and to identify environmental compounds that perturb the ERR and PGC/ERR signaling pathways could provide valuable information for potential therapeutic or preventive measures in the treatment of metabolic disease. For identifying PGC/ERR antagonists, PGC/ERR cell line (provided by NTP) has been used to screen LOPAC library.
Tox21 Assay Protocol Summary:
The PGC/ERR cells were dispensed at 2,000 cells/5 ul/well in 1536-well white plates using a Multidrop dispenser. After the assay plates were incubated at a 37 C/5% CO2 incubator for 6 hours, 23 nL of compounds dissolved in DMSO, positive and negative controls or DMSO only was transferred to the assay plate by a pin tool. The plates were incubated at 37 C for 18 hours. 4 ul/well of One-Glo reagent was added into the assay plates using a Flying Reagent Dispenser. After 30 min incubation at room temperature, the luminescence intensity in the plates was measured using a ViewLux plate reader.
Potency is read from the fitted curve at half-maximal effect.

Structure (SMILES) | Potency
CC1(C)CCC(NC(=O)[C@@H](N)CCC(=O)O)CC1 | inactive
O=C(Nc1ccncc1)c1cc([N+](=O)[O-])ccc1Cl | inactive
N[C@@H](Cc1ccc(F)cc1)C(=O)O | inactive
CC(C)N(CCC(=O)c1ccc2ccccc2c1)Cc1ccccc1 | 19.9 µM (active)
NC(Cc1cccc(-c2ccccc2CP(=O)(O)O)c1)C(=O)O (stereo not given) | inactive
Nc1nc2ccc(Cl)cc2c2nc(-c3ccco3)nn12 | inactive
NCCCS(=O)(=O)O | inactive
C=CC[C@H](N)C(=O)O | inactive
C#CC(N)CCC(=O)O (stereo not given) | inactive
Brc1ccc([C@H]2CN3CCSC3=N2)cc1 | inactive
COC(=O)c1c(C)[nH]c(C)c1C(=O)c1ccccc1Cc1ccccc1 | inactive
C#C[C@]1(O)CC[C@H]2[C@@H]3CCC4=Cc5oncc5CC4(C)[C@H]3CCC21C (stereo not given in full) | 19.6 µM (active)
O=C(O)c1ccccc1Nc1ccccc1 | inactive
CCCCCC(O)CCCC(=O)O (stereo not given) | inactive
Fc1ccc(CN(C2=NCCN2)c2c(Cl)cccc2Cl)cc1 | inactive
N[C@@H](CCC(=O)N[C@H](CSN=O)C(=O)NCC(=O)O)C(=O)O | inactive
NC[C@@H]1O[C@H](c2ccccc2)Cc2c1ccc(O)c2O | inactive
O=C1NC(=O)c2cc(Nc3ccccc3)c(Nc3ccccc3)cc21 | 20.3 µM (active)
Nc1nc(Cl)nc2c1ncn2[C@@H]1O[C@H](CO)C(O)[C@H]1O (stereo not given in full) | inactive
NCCCCN=C(N)N | inactive

Structure (SMILES) | Potency
CNC(=O)c1cc2c(cn1)[nH]c1ccccc12 | inactive
N[C@H](C(=O)O)[C@H](Cc1ccccc1)C(=O)O | inactive
C[C@H](O)C(=O)C1=Nc2c(nc(N)[nH]c2=O)NC1 | inactive
COc1cc(C(O)CO)ccc1OS(=O)(=O)O (stereo not given) | inactive
O=C(O)CCC(=O)N1CCCC1C(=O)O (stereo not given) | inactive
C#CCn1c(=O)c2c(ncn2C)n(C)c1=O | inactive
N[C@@H](Cn1ccc(=O)c(O)c1)C(=O)O | inactive
c1ccc2c(c1)CCC[C@H]2Nc1nc2ccccc2[nH]1 | inactive
N=C(N)SCCN | inactive
O=c1c2ccccc2nc2n1CCc1c-2[nH]c2ccccc12 | inactive
NC1(C(=O)O)CCc2cc(C(=O)O)ccc21 (stereo not given) | inactive
O=c1onc2cnc3ccccc3n12 | inactive
N[C@H](C(=O)O)[C@H]1C[C@@H]1C(=O)O | inactive
C=CCc1cccc(/C=N/NC(=O)CN2CCN(Cc3ccccc3)CC2)c1O | inactive
CC(C)(CO)Cc1cc(C(C)(C)C)c(O)c(C(C)(C)C)c1 | inactive
CN1CCc2ccccc2Cc2[nH]c3ccccc3c2CC1 | inactive
CS(=O)(=O)c1cccc(CNc2nc(Nc3ccc4c(c3)CCC(=O)N4)ncc2C(F)(F)F)c1 | inactive
Cc1cc2c(cc1Cl)N(C(=O)Nc1ccc(Oc3cccnc3C)nc1)CC2 | 12.8 µM (active)
CNc1ncnc2c1ncn2[C@@H]1O[C@H](CO)C(O)[C@H]1O (stereo not given in full) | inactive
Cn1ncc(S(=O)(=O)Cc2ccccc2)c(Br)c1=O | inactive
